In PubChem BioAssay AID1159580 (chemical genetic matrix, 2015):
Several values for one entry are separate records, joined by “and”; a condition that tells them apart may be missing. Identical values can stand only once. The campaign covered roughly 5,500 compounds. About 2,000 (36%) were called active. Roughly 18% stayed inconclusive and do not appear here. Cut-off read from the data, not from the text of the source: active = normalized growth mostly below about 0.91 (no sharp cut-off); inconclusive = no clear call, values can overlap the other calls; inactive = mostly above about 0.92. The list shows a part of the results.

Assay: chemical genetic growth profiling, strain panel (AID 1159580);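 note: tested at 20 µM; growth read once vehicle control cultures reached saturation at 30 °C; 1 = growth at the plate median or of vehicle wells; lower values mean less growth of the strain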
Settings: S. cerevisiae deletion strains, growth OD

Measured: normalized growth

CC(C)NCC(O)COc1cccc2ccccc12 (stereo unspecified)
inactive: locus YAL013W, strain DEP1, hits give low values 1.01 | locus YAL021C, strain ccr4, hits give low values 0.971 | locus YAL026C, strain drs2, hits give low values 1.03 | locus YAL030W, strain snc1, hits give low values 1.02 | locus YAL040C, strain CLN3, hits give low values 1.01 and 0.981 | locus YBL061C, strain skt5, hits give low values 1.01 | locus YBR009C, strain hhf1, hits give low values 1 | locus YBR023C, strain chs3, hits give low values 1.01 | locus YBR171W, strain sec66, hits give low values 1.01 | locus YBR231C, strain swc5, hits give low values 1.02 | locus YBR279W, strain paf1, hits give low values 1.01 | locus YCL011C, strain gbp2, hits give low values 1.01 | locus YCL016C, strain dcc1, hits give low values 0.995 | locus YCL061C, strain MRC1 (second series), hits give low values 1 and 1.02 | locus YCL061C, strain MRC1, hits give low values 1.02 | locus YCL069W, strain vba3, hits give low values 1.01 | locus YCR088W, strain abp1, hits give low values 1.01 | locus YDL005C, strain med2, hits give low values 1.01 | locus YDL040C, strain nat1, hits give low values 1.01 | locus YDR001C, strain nth1, hits give low values 1.02 | locus YDR069C, strain doa4, hits give low values 1.01 | locus YDR137W, strain rgp1, hits give low values 1.02 | locus YDR150W, strain NUM1, hits give low values 1 | locus YDR159W, strain sac3, hits give low values 0.992 | locus YDR195W, strain ref2 1.02 | locus YDR297W, strain sur2, hits give low values 1.01 | locus YDR334W, strain swr1, hits give low values 1.04 | locus YDR335W, strain msn5, hits give low values 1.01 | locus YDR363W, strain ESC2, hits give low values 1.01 and 0.959 | locus YDR392W, strain spt3, hits give low values 1.02 | locus YEL003W, strain gim4, hits give low values 1.03 | locus YEL037C, strain rad23, hits give low values 1.01 | locus YEL061C, strain CIN8 (second series), hits give low values 1.02 | locus YER002W, strain NOP16, hits give low values 0.992 and 1.01 | locus YER015W, strain faa2, hits give low values 1.01 | locus YER016W, strain bim1, hits give low values 1.01 | locus YER111C, strain swi4, hits give low values 1.03 | locus YER155C, strain BEM2 (second series), hits give low values 1.05 | locus YFR010W, strain ubp6, hits give low values 1.02 | locus YGL167C, strain pmr1, hits give low values 1.02 | locus YGL173C, strain kem1, hits give low values 1.01 | locus YGL227W, strain vid30, hits give low values 1 | locus YGL240W, strain doc1, hits give low values 1.02 | locus YGL253W, strain hxk2, hits give low values 1.02 | locus YGR078C, strain PAC10, hits give low values 1.02 and 1.01 | locus YGR229C, strain SMI1, hits give low values 1.08 | locus YHR013C, strain ard1, hits give low values 0.965 | locus YHR027C, strain rpn1, hits give low values 1.01 | locus YHR030C, strain SLT2, hits give low values 1.01 | locus YHR079C, strain IRE1, hits give low values 1.02 | locus YHR142W, strain chs7, hits give low values 1.05 | locus YJL092W, strain hpr5, hits give low values 1.01 | locus YJL095W, strain BCK1 (second series), hits give low values 1 | locus YJL095W, strain BCK1, hits give low values 0.967 | locus YJL115W, strain asf1, hits give low values 1.01 | locus YJL129C, strain trk1, hits give low values 1.01 | locus YJL154C, strain vps35, hits give low values 1.01 | locus YJL164C, strain tpk1, hits give low values 0.997 | locus YJL166W, strain qcr8, hits give low values 1.01 | locus YJR066W, strain TOR1, hits give low values 0.996 | locus YJR075W, strain HOC1, hits give low values 1.01 and 1 | locus YKL160W, strain elf1, hits give low values 1.01 | locus YKR026C, strain gcn3, hits give low values 1.01 | locus YKR091W, strain srl3, hits give low values 1.02 | locus YLL001W, strain dnm1, hits give low values 1.02 | locus YLL026W, hits give low values 1.01 | locus YLL041C, strain sdh2, hits give low values 1.01 | locus YLR027C, strain aat2, hits give low values 1.01 | locus YLR113W, strain HOG1, hits give low values 0.976 | locus YLR221C, strain rsa3, hits give low values 0.972 | locus YLR258W, strain gsy2, hits give low values 1 | locus YLR262C, strain YPT6 (second series), hits give low values 1 | locus YLR320W, strain mms22, hits give low values 0.997 | locus YLR342W, strain FKS1, hits give low values 1.01 | locus YLR357W, strain rsc2, hits give low values 1.07 | locus YLR370C, strain arc18, hits give low values 1.01 | locus YLR384C, strain iki3, hits give low values 1.01 | locus YML120C, strain ndi1, hits give low values 1.01 | locus YMR058W, strain fet3, hits give low values 1.02 | locus YMR125W, strain sto1, hits give low values 1.07 | locus YMR129W, hits give low values 1.01 | locus YMR205C, strain PFK2, hits give low values 1.02 | locus YMR231W, strain pep5, hits give low values 1.01 | locus YMR263W, strain SAP30, hits give low values 1 | locus YMR307W, strain GAS1, hits give low values 1.01 | locus YNL071W, strain lat1, hits give low values 1.01 | locus YNL128W, strain TEP1, hits give low values 0.995 | locus YNL175C, strain NOP13, hits give low values 1.02 and 1.01 | locus YNL183C, strain NPR1, hits give low values 1.01 | locus YNL197C, strain WHI3, hits give low values 1 and 1.01 | locus YNL209W, strain ssb2, hits give low values 1 | locus YNL224C, strain SQS1, hits give low values 1.01 and 1.02 | locus YNL248C, strain rpa49, hits give low values 1.04 | locus YNL322C, strain KRE1 (second series), hits give low values 1 | locus YNL322C, strain KRE1, hits give low values 1.01 | locus YNR049C, strain mso1, hits give low values 1.01 | locus YOR001W, strain rrp6, hits give low values 1.02 | locus YOR070C, strain gyp1, hits give low values 1.01 | locus YOR080W, strain dia2, hits give low values 1.02 | locus YOR083W, strain WHI5 (second series), hits give low values 1.02 and 0.993 | locus YOR083W, strain WHI5, hits give low values 1.01 | locus YOR106W, strain vam3, hits give low values 1.03 | locus YOR231W, strain MKK1, hits give low values 1.01 | locus YOR265W, strain rbl2, hits give low values 1.02 | locus YOR270C, strain vph1, hits give low values 1.06 | locus YOR290C, strain snf2, hits give low values 1.01 | locus YPL051W, strain arl3, hits give low values 1 | locus YPL078C, strain atp4, hits give low values 1.06 | locus YPL106C, strain sse1, hits give low values 0.985 | locus YPL240C, strain hsp82, hits give low values 0.993 | locus YPL256C, strain CLN2, hits give low values 1.02
